# Experimental data from the supplement of paper PMC10981050.
# Values joined by “and” are separate entries in the source; they are usually repeats but may differ in a detail not shown here. Equal values may be shown once. Where a name gives a salt, the structure may show the parent alone.
# Experiments:
# Assay in all cases: cell viability relative to vehicle control; higher = less cytotoxic
# Conditions in all cases: 10 µM
# K562 = test system: K562
# Summary of the method: (§1)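 CRISPR-edited mutant clones and isogenic wild-type clones from four leukaemia lines were screened against Selleck bioactive, kinase and epigenetic probe libraries, with identity-inconsistent compounds excluded. Each compound was acoustically dispensed at a single 10 µM dose into 384-well plates holding 2000 cells in 50 µL medium per well. After 48 h the supernatant was removed and CellTiter-Glo luminescence was read. Viability was expressed as percent of the on-plate vehicle control and analysed in Genedata Screener.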
# MARIMO = test system: MARIMO
# Summary of the method: as §1
# MOLM14 = test system: MOLM14
# Summary of the method: as §1
# OCI-AML2 = test system: OCI-AML2
# Summary of the method: as §1
SMILES,cell viability (K562; SRSF2 genotype: SRSF2 P95H/wt),cell viability (K562; SRSF2 genotype: SRSF2 wt/wt) [%],cell viability (MARIMO; SRSF2 genotype: SRSF2 P95H/wt) [%],cell viability (MARIMO; SRSF2 genotype: SRSF2 wt/wt) [%],cell viability (MOLM14; SRSF2 genotype: SRSF2 P95H/wt) [%],cell viability (MOLM14; SRSF2 genotype: SRSF2 wt/wt) [%],cell viability (OCI-AML2; SRSF2 genotype: P95H/wt) [%],cell viability (OCI-AML2; SRSF2 genotype: wt/wt) [%]
Cc1ccccc1C(OCCN(C)C)c1ccccc1 (centres undefined) [Orphenadrine Hydrochloride],99.9% and 97.1%,101,86.2,92.2,100,103,101,98.8
CNCCc1ccccn1 [Betahistine 2HCl],97.2% and 99.7%,95.5,88.7,102,90.6,99.8,89.3,101
O=C(Nc1cccc(Nc2ncc(Br)c(NCCc3cnc[nH]3)n2)c1)N1CCCC1,46.5% and 64.2%,47.1,49.8,45.4,5.3,3.38,4.66,10.9
NC1=N[C@@](c2cccc(-c3cncnc3)c2)(c2ccnc(C(F)F)c2)c2cccc(F)c21,76.9% and 74.8%,81.4,80.1,95.2,85.7,84.1,71.1,71.3
C[C@]12CC[C@H](O)CC1=CC[C@@H]1[C@@H]2CC[C@]2(C)C(n3cnc4ccccc43)=CC[C@@H]12 [Galeterone (TOK-001)],83% and 93.4%,95.7,77.5,81.9,88.2,97.8,80.3,80.1
CCCOC(=O)c1ccc(O)cc1 [Propylparaben],96.5% and 97.2%,101,91.3,107,98.9,105,95.6,90.1
O=C1c2c(O)cccc2C([C@@H]2O[C@H](CO)[C@@H](O)[C@H](O)[C@H]2O)c2cc(CO)cc(O)c21 (some centres undefined) [Aloin (Barbaloin)],105% and 104%,98.5,105,102,109,104,98.1,102
Cc1[nH]nc2ccc(-c3cncc(OC[C@@H](N)Cc4ccccc4)c3)cc12,31.9% and 28.5%,26.3,7.82,5.76,0.2,0.05,0.26,6.55
CN(C)CC(c1ccc(O)cc1)C1(O)CCCCC1 (centres undefined) [Desvenlafaxine Succinate],96.4% and 90.5%,101,98.4,103,98.4,100,100,90
CC(C)=CCCC(C)(OC1OC(COC2OCC(O)C(O)C2O)C(O)C(O)C1O)C1CCC2(C)C1C(O)CC1C3(C)CCC(OC4OC(CO)C(O)C(O)C4O)C(C)(C)C3CCC12C (centres undefined) [Gynostemma Extract],100% and 107%,102,108,111,101,102,110,98
Cn1cc(C(=O)[C@@H]2CCc3[nH]cnc3C2)c2ccccc21 [Ramosetron Hydrochloride],92.3% and 92.8%,81.9,91.2,94.8,96.2,94.1,92.2,89.9
C[S+](CC[C@H](N)C(=O)[O-])C[C@H]1O[C@@H](n2cnc3c(N)ncnc32)[C@H](O)[C@@H]1O (some centres undefined) [Ademetionine],108% and 105%,119,104,108,109,111,129,133
COc1cc2c(c(OC)c1OC)-c1c(cc3c(c1OC)OCO3)CC(C)C(C)C2 (centres undefined) [Schisandrin B],76.4% and 76%,74.8,71.8,86,73,76.2,90.8,84.9
Cc1c(C)c(NCC(=O)N(C)C2CCN(Cc3ccc(C(N)=O)cc3)CC2)c(C)c(C)c1N,103% and 95.7%,100,99.4,102,87.1,96.8,98.7,103
CN(C[C@@H]1COCCO1)S(=O)(=O)Nc1ccc2ccc3ncc(-c4cnn(C)c4)cc3c(=O)c2c1,77.6% and 96.8%,82.6,74.1,72.6,20.4,16.7,41.6,47.3
CC1(C)CC[C@]2(C(=O)O[C@@H]3O[C@H](CO)[C@@H](O)[C@H](O)[C@H]3O)CC[C@]3(C)C(=CC[C@@H]4[C@@]5(C)CC[C@H](O[C@@H]6O[C@H](C(=O)O)[C@@H](O)[C@H](O)[C@H]6O)C(C)(C)[C@@H]5CC[C@]43C)[C@@H]2C1 [Chikusetsusaponin IVa],100% and 103%,106,103,114,102,105,104,111
Cc1ccc(/C=N/NC(=O)c2ccccc2Oc2ccccc2)o1,96.8% and 102%,96.3,96.3,105,102,98.7,112,109
C=CS(=O)(=O)NC1CCN(C(=O)CNc2cc(I)c(Cl)cc2OC)CC1 [K-Ras(G12C) inhibitor 9],22.4% and 31%,82.8,36.4,81.1,60.6,84.1,22.1,30
CC(C)(Cc1ccc2ccccc2c1)NC[C@@H](O)COc1cccc(Cl)c1C#N,10.7% and 3.37%,1.65,26.8,25.5,8.56,2.3,0.55,1.15

SMILES,cell viability (K562; SRSF2 genotype: SRSF2 P95H/wt),cell viability (K562; SRSF2 genotype: SRSF2 wt/wt) [%],cell viability (MARIMO; SRSF2 genotype: SRSF2 P95H/wt) [%],cell viability (MARIMO; SRSF2 genotype: SRSF2 wt/wt) [%],cell viability (MOLM14; SRSF2 genotype: SRSF2 P95H/wt) [%],cell viability (MOLM14; SRSF2 genotype: SRSF2 wt/wt) [%],cell viability (OCI-AML2; SRSF2 genotype: P95H/wt) [%],cell viability (OCI-AML2; SRSF2 genotype: wt/wt) [%]
CC(=O)O[C@H]1C[C@@]2(C)[C@@H](C[C@@H](O)[C@H]3[C@@]4(C)CC[C@@H](O)[C@@H](C)[C@@H]4CC[C@@]32C)/C1=C(\CCC=C(C)C)C(=O)O [Fusidate Sodium],101% and 95.3%,102,102,104,102,100,94.7,108
COc1cc(C(C)=O)ccc1OCCCN1CCC(c2noc3cc(F)ccc23)CC1 [Iloperidone (Fanapt)],81.7% and 86.8%,86.3,68.2,90.2,85.9,88.5,71.4,83.4
O=c1c(-c2ccc(O)cc2)coc2cc(O[C@@H]3O[C@H](CO)[C@@H](O)[C@H](O)[C@H]3O)ccc12 [Daidzin],94.3% and 101%,96.3,91.7,104,98,104,93.5,98.4
CN(C)Cc1cccc(N=C(c2ccccc2)c2c(O)[nH]c3cc(C(N)=O)ccc23)c1,80.6% and 81.5%,78.9,72.2,83.8,11,15.9,23.9,31.1
COc1cc(Nc2ncc(F)c(Nc3ccc4c(n3)N(COP(=O)(O)O)C(=O)C(C)(C)O4)n2)cc(OC)c1OC,97.6% and 98.5%,97.5,107,114,8.88,11.4,26.3,37
O=c1n(CCCN2CCN(c3cccc(Cl)c3)CC2)nc2ccccn12 [Trazodone hydrochloride (Desyrel)],102% and 99.9%,103,105,109,106,102,106,104
CC1(C)OC[C@@H](COC(=O)CCc2ccc(OC[C@@H](O)CNCCNC(=O)N3CCOCC3)cc2)O1 [Landiolol hydrochloride],93.9% and 87.6%,101,97.6,92.6,97.6,98.2,98.3,102
Cc1ccc(/C=C2/C(=O)C3(C)CCC2C3(C)C)cc1 (centres undefined) [4-Methylbenzylidene camphor],105% and 97.8%,96.1,90,108,95.5,104,89.4,99.7
CCN(CC)CCCC[C@H](NC(=O)[C@H](CC(C)C)NC(=O)[C@H](C)NC(=O)[C@H](Cc1ccccc1)NC(=O)c1ccc(C(C)(C)C)cc1)C(=O)N[C@@H](CO)C(=O)OC,88.1% and 85%,84.6,86.1,99,83.2,92,90.4,113
COC(=O)N[C@H](C(=O)N1CCC[C@H]1C(=O)Nc1ccc([C@@H]2CC[C@@H](c3ccc(NC(=O)[C@@H]4CCCN4C(=O)[C@@H](NC(=O)OC)C(C)C)cc3)N2c2ccc(C(C)(C)C)cc2)cc1)C(C)C [Ombitasvir(ABT-267)],83.3% and 81.3%,91,89.8,96.3,91.9,92.5,112,99.6
COC(=O)C1=COC(OC2OC(CO)C(O)C(O)C2O)C2C(CO)=CC(O)C12 (centres undefined),105% and 104%,109,105,93.2,105,107,98.6,98.7
CC(C)NCC(O)c1ccc(NS(C)(=O)=O)cc1 (centres undefined) [Sotalol HCl],106% and 102%,95.7,101,109,104,102,106,102
O=c1oc2cc(O)ccc2c2ccc(O)cc12 [S5312 Urolithin A.cdx],98.3% and 101%,106,99.9,98.3,97.4,105,89,94.5
C=CC(=O)Nc1cccc(Nc2nc(Nc3ccc(NC4CN(CCF)C4)cc3OC)ncc2C(F)(F)F)c1,55.2% and 53.1%,64.8,22.3,19.6,4.64,10.4,12.3,17.9
CCCCCCCCC/C(=C\C1=C(C)C(=O)C(OC)=C(OC)C1=O)C(=O)O,106% and 100%,99.4,112,105,94.2,102,108,107
O=C(Nc1ccc(O)c(C(=O)O)c1)c1cccc(NC(=O)c2ccco2)c1,103% and 105%,99.4,97.2,100,104,102,105,105
COc1ccc(/C=C/C(=O)c2c(O)cc(OC)cc2OC)cc1 [Flavokawain A],95.5% and 92.8%,92.7,78.9,82.6,72.6,103,71.2,74.3
O=c1c(-c2ccc(O)cc2)coc2c([C@@H]3O[C@H](CO)[C@@H](O)[C@H](O)[C@H]3O)c(O)ccc12 [Puerarin (Kakonein)],109% and 101%,97.2,98.6,101,102,102,96.4,102
C[C@@H]1C[C@H]2[C@@H]3CCC4=CC(=O)C=C[C@]4(C)[C@@]3(Cl)[C@@H](O)C[C@]2(C)[C@@]1(OC(=O)c1ccco1)C(=O)CCl [Mometasone furoate],91.2% and 98.8%,92.2,87.8,103,82.7,79,113,118
